target: Glucocorticoid receptor (Homo sapiens) (UniProt P04150); assay: GR-GFP Redistribution (AID 450;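 active = compounds whose dose series gives a full or clear partial fitted curve of increased nuclear translocation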); conditions: U2OS GR-GFP nuclear translocation, laser cytometry, 2 h
Potency is the fitted concentration of half-maximal effect.

Glucocorticoid receptor (Homo sapiens), sequence (P04150 whole entry, looked up, the tested form may be a part): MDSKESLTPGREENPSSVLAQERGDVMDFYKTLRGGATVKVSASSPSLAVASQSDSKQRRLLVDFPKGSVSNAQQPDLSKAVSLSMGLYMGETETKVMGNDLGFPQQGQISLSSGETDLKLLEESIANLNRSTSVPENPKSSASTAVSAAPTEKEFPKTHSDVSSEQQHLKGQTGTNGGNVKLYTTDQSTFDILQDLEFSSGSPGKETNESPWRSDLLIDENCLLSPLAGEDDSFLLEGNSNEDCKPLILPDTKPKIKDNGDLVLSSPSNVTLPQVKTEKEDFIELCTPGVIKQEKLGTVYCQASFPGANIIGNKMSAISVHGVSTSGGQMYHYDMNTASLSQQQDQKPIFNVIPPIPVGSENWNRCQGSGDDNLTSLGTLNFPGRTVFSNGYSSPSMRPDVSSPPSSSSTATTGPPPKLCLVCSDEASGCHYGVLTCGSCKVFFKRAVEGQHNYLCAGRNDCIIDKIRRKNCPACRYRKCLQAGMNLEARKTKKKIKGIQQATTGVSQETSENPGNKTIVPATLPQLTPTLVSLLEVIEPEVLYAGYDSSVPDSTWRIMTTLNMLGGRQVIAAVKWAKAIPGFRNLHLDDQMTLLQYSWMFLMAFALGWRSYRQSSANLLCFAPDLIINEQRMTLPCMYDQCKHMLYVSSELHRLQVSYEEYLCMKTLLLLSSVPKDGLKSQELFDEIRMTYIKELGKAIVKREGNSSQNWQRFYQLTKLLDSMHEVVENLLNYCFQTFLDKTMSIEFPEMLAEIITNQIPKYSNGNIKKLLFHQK

Potency, inactive:
COc1ccccc1-c1nc(NCc2cccs2)c2ccccc2n1 > 46 µM
COc1ccc(CNc2ncncc2-c2ccoc2)c(OC)c1 > 46 µM
CCNc1ncc2nc(-c3cccs3)c(=O)n(C[C@H]3CCCO3)c2n1 > 9.22 µM
COc1ccccc1-c1nccc(NCc2cccnc2)n1 > 46 µM
CCNc1ncc2nc(C)c(=O)n(CCOC)c2n1 > 9.22 µM
c1ccc(CNc2nc(-c3ccoc3)nc3ccccc23)cc1 > 46 µM
N#Cc1cccc(-c2nc(NCc3cccs3)c3ccccc3n2)c1 > 46 µM
CN(Cc1ccco1)c1ncncc1-c1ccc2c(c1)OCO2 > 46 µM
CN(Cc1ccco1)c1ncncc1-c1cccnc1 > 46 µM
Cc1noc(C)c1-c1nc(N(C)C)c2ccccc2n1 > 46 µM
Cc1cnc(CNc2cc(-c3c(C)noc3C)ncn2)cn1 > 46 µM
CN(Cc1ccco1)c1nc(-c2ccc3c(c2)OCO3)nc2ccccc12 > 46 µM
N#Cc1cccc(-c2cncnc2NCCc2cnc[nH]2)c1 > 46 µM
O=c1c(-c2cccs2)nc2cncnc2n1-c1ccccc1 > 9.22 µM
COc1ccc(-c2nc3cnc(N4CCOCC4)nc3n(Cc3cccs3)c2=O)cc1 > 9.22 µM
COc1ccccc1-c1cncnc1NCc1ccccc1 > 46 µM
CCNc1ncc2nc(-c3cccs3)c(=O)n(-c3ccccc3)c2n1 > 9.22 µM
COc1cccc(-c2nccc(NCc3cnc(C)cn3)n2)c1 > 46 µM
COc1ccc(CNc2ncncc2-c2ccc(N(C)C)cc2)c(OC)c1 > 46 µM
COCCn1c(=O)c(-c2cccc(F)c2)nc2cncnc21 > 9.22 µM
Cc1noc(C)c1-c1nccc(Nc2ccc(F)cc2)n1 > 46 µM
COc1ccccc1-c1cc(Nc2ccn[nH]2)ncn1 > 46 µM
Cc1cnc(CNc2nc(-c3ccccc3Cl)nc3ccccc23)cn1 > 46 µM
CCNc1ncc2nc(-c3cccc(C#N)c3)c(=O)n(CCC#N)c2n1 > 9.22 µM
c1ccc(CNc2ccnc(-c3cccnc3)n2)cc1 > 46 µM
CN(C)C(=O)c1ccc(-c2cncnc2N(C)Cc2ccco2)cc1 > 46 µM
COc1ccccc1-c1cc(Nc2ccc(F)cc2)ncn1 > 46 µM
CN(C)c1nc(-c2ccccc2C(F)(F)F)nc2ccccc12 > 46 µM
COc1ccccc1-c1nc(N(C)Cc2ccco2)c2ccccc2n1 > 46 µM
COc1cccc(-c2cncnc2NCc2cccs2)c1 > 46 µM
COc1ccccc1CNc1ccnc(-c2c(C)noc2C)n1 > 46 µM
COCCn1c(=O)cnc2cnc(N(C)C)nc21 > 9.22 µM
COc1ccc(CNc2ccnc(-c3cccnc3)n2)c(OC)c1 > 46 µM
Cc1cnc(CNc2ncnc3ccc(-c4ccc(C(=O)N(C)C)cc4)cc23)cn1 > 46 µM
COc1cccc(Cn2c(=O)cnc3cnc(Nc4ccccc4)nc32)c1 > 46 µM

target: Glucocorticoid receptor (Homo sapiens) (UniProt P04150); assay: GR-EFC Redistribution (AID 451); conditions: CHO-K1 GR-EFC translocation, beta-gal luminescence, 2 h
Method in brief: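 CHO-K1 cells expressing nuclear EA and GR-ED fragments of b-gal; compounds titrated up to 46 uM final, 2 h at 37 C. GR nuclear translocation read as complemented b-gal luminescence after 1 h RT detection.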

Potency, inactive:
COc1ccccc1-c1nc(NCc2cccs2)c2ccccc2n1 > 46 µM
COc1ccc(CNc2ncncc2-c2ccoc2)c(OC)c1 > 46 µM
CCNc1ncc2nc(-c3cccs3)c(=O)n(C[C@H]3CCCO3)c2n1 > 46 µM
COc1ccccc1-c1nccc(NCc2cccnc2)n1 > 46 µM
CCNc1ncc2nc(C)c(=O)n(CCOC)c2n1 > 46 µM
c1ccc(CNc2nc(-c3ccoc3)nc3ccccc23)cc1 > 46 µM
c1csc(CNc2nc(-c3ccoc3)nc3ccccc23)c1 > 46 µM
N#Cc1cccc(-c2nc(NCc3cccs3)c3ccccc3n2)c1 > 46 µM
CN(Cc1ccco1)c1ncncc1-c1ccc2c(c1)OCO2 > 46 µM
Cc1noc(C)c1-c1nc(N(C)C)c2ccccc2n1 > 46 µM
Cc1cnc(CNc2cc(-c3c(C)noc3C)ncn2)cn1 > 46 µM
CN(Cc1ccco1)c1nc(-c2ccc3c(c2)OCO3)nc2ccccc12 > 46 µM
N#Cc1cccc(-c2cncnc2NCCc2cnc[nH]2)c1 > 46 µM
O=c1c(-c2cccs2)nc2cncnc2n1-c1ccccc1 > 46 µM
COc1ccc(-c2nc3cnc(N4CCOCC4)nc3n(Cc3cccs3)c2=O)cc1 > 46 µM
COc1ccc2[nH]cc(CCNc3cc(-c4c(C)noc4C)ncn3)c2c1 > 46 µM
CS(=O)(=O)Nc1cccc(-c2cc(NCc3ccccc3)ncn2)c1 > 46 µM
CCNc1ncc2nc(-c3cccs3)c(=O)n(-c3ccccc3)c2n1 > 46 µM
COc1cccc(-c2nccc(NCc3cnc(C)cn3)n2)c1 > 46 µM
COc1ccc(CNc2ncncc2-c2ccc(N(C)C)cc2)c(OC)c1 > 46 µM
CN(C)C(=O)c1ccc(-c2ccc3ncnc(NCCN4CCOCC4)c3c2)cc1 > 46 µM
Cc1noc(C)c1-c1nccc(Nc2ccc(F)cc2)n1 > 46 µM
COc1ccccc1-c1cc(Nc2ccn[nH]2)ncn1 > 46 µM
Cc1cnc(CNc2nc(-c3ccccc3Cl)nc3ccccc23)cn1 > 46 µM
CCNc1ncc2nc(-c3cccc(C#N)c3)c(=O)n(CCC#N)c2n1 > 46 µM
c1ccc(CNc2ccnc(-c3cccnc3)n2)cc1 > 46 µM
CN(C)C(=O)c1ccc(-c2cncnc2N(C)Cc2ccco2)cc1 > 46 µM
COc1ccccc1-c1cc(Nc2ccc(F)cc2)ncn1 > 46 µM
CN(C)c1nc(-c2ccccc2C(F)(F)F)nc2ccccc12 > 46 µM
COc1ccccc1-c1nc(N(C)Cc2ccco2)c2ccccc2n1 > 46 µM
c1ccc(Nc2ncncc2-c2ccoc2)cc1 > 46 µM
COc1ccccc1CNc1ccnc(-c2c(C)noc2C)n1 > 46 µM
COCCn1c(=O)cnc2cnc(N(C)C)nc21 > 46 µM
COc1ccc(CNc2ccnc(-c3cccnc3)n2)c(OC)c1 > 46 µM
Cc1cnc(CNc2ncnc3ccc(-c4ccc(C(=O)N(C)C)cc4)cc23)cn1 > 46 µM
COc1cccc(Cn2c(=O)cnc3cnc(Nc4ccccc4)nc32)c1 > 46 µM
